Drawing on PubChem BioAssay (NCI), this text covers growth for 13 compounds.

The panel holds about 83,000 compounds, 20% with a hit somewhere; the sample as a whole holds those more often.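 Growth was measured after 48 h exposure to one concentration of compound in 96-well plates. Values under 10 count as active.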 A number with no mark means an inactive call. Calls of active or inactive are those of the source.

Holding throughout (assay): NCI-60 one-dose screen, 48 h (100 = growth as untreated, 0 = no growth, -100 = all killed)
Conditions in all cases: 10 µM unless noted

Assay [1] relates to NCI-H226 lung.
The subject of assay [2] is NCI-H322M lung.
Assay [3] has as its system HOP-62 NSCLC.
The subject of assay [4] is NCI-H460 lung.
The test system of assay [5] is HOP-92 NSCLC.
Assay [6] deals with A549/ATCC NSCLC.
In assay [7] the test system is 786-0 renal.
Assay [8] concerns NCI-H522 lung.
Assay [9] deals with COLO 205 colon.

Take `CC1[C@H]2[C@H](C[C@H]3[C@@H]4CC=C5c6sc(Nc7ccccc7F)nc6CC[C@]5(C)[C@H]4CC[C@@]32C)O[C@]12CC[C@@H](C)CO2` (stereo partly drawn): the growth was -29.2% (active) in assay [1]; -31.4% (active) in [2]; -62.4% (active) in assay [3]; -62.6% (active) in [4]; -59.2% (active) in assay [5]; -63.5% (active) in assay [6]. The growth in assay [7] was -82.1% (active).
Consider `Nc1nnc(-c2c[nH]c3ccc(Br)cc23)c(-c2c[nH]c3ncc(Br)cc23)n1`, for which the growth was 39.3% in assay [1]; 53.5% in [2]; 49.4% in [3]; 27.7% in [4]; 21.5% in [5]; 30.9% in assay [8]. In addition, the growth in assay [6] is 42.2%; in assay [7], 34.7%; in assay [9], 48.3%.
On to `COc1ccc(/C=C/c2nc3ccccc3nc2Nc2cccc(C)c2)cc1`, for which the growth was 93.1% in [1]; 105% in [2]; 92.7% in assay [3]; 101% in [4]; 99.3% in assay [5]; 83% in assay [8]. The growth in assay [6] was 106%; in [7], 97.4%; in assay [9], 105%.
As to `Cn1cc(-c2nc(N)nnc2-c2c[nH]c3ccc(Br)cc23)c2cc(Br)cnc21`, the growth was 37.8% in assay [2]; 17.8% in assay [3]; -25% (active) in assay [4]; -6.93% (active) in assay [5]; -47.4% (active) in assay [8]; 12.5% in assay [6]. Besides, the results for the growth in [7] and in [9] were -10.9% (active) and -85.3% (active), respectively.
As for `CC1(C)CC[C@]2(C(=O)O)CC[C@]3(C)C(=CCC4[C@@]5(C)C[C@@H](O)[C@@H]6OC(c7ccco7)OC[C@@]6(C)C5CC[C@]43C)C2C1` (stereo partly drawn), the growth was 50.6% in assay [1]; 43.1% in assay [3]; 19.8% in [4]; -1.27% (active) in assay [5]; 20.7% in assay [8]; 18.3% in assay [6]. For the same compound, the growth in assay [7] was 42.7%; in assay [9] it was -86.9% (active).
For `C#CCOc1cc(N(CC)CC)ccc1C(C(=O)NC(C)(C)C)N(C(=O)C1CCc2cc(F)ccc2O1)c1ccccc1Br` (stereo not drawn), the growth in assay [1] is 63.8%; in assay [2], 86.3%; in assay [3], 73.3%; in assay [4], 52.3%; in assay [5] it was 56.4%; in [8], 47.6%. For the same compound, the growth is 54.2% in assay [6], 59.4% in assay [7] and 46.9% in assay [9].
For the compound `C#CCOc1ccc(/C=N/Nc2nc(-c3ccc(F)cc3)cs2)cc1OC`, the growth in assay [1] was 54.1%; in assay [2], 83.1%; in assay [3], 86.9%; in assay [5] it was 34.2%; in assay [8], 46.9%; in assay [6] it was 72.9%. Moreover, the growth in [7] is 84.4%; in assay [9] it was 68.9%.
Regarding `COc1ccc2c(c1)c(-c1cc(N)n3nc(-c4cn(C)c5ccccc45)cc3n1)cn2C`, the growth is -44% (active) in assay [1]; -42.2% (active) in assay [2]; -59.6% (active) in [3]; -44.5% (active) in assay [4]; -75.2% (active) in assay [5]; -64.4% (active) in assay [8]. Also, the figures for the growth in assay [6], in assay [7] and in [9] were -44.6% (active), -88.3% (active) and -83% (active), respectively.
With `O=C(c1ccccc1)c1ccc2nc(-c3cccc(Cl)c3)[nH]c2c1`, the growth in assay [1] was 105%; in assay [3], 107%; in [4], 111%; in [5] it was 111%; in assay [8], 101%; in [6], 104%. Further, the growth in assay [7] is 100%; in [9], 116%.
On to `CC(=O)c1c(N)c(C#N)cn1-c1ccc(Cl)cc1Cl`, for which the growth in assay [1] is 80.6%; in assay [2], 101%; in [3], 94.6%; in assay [4], 111%; in assay [5] it was 98.6%; in assay [8], 82.3%. Besides, the growth in assay [6] is 95.8%; in assay [7] it was 99.2%; in assay [9], 105%.
`COC(OC)C1=C(C)OC(N)=C(C#N)C12C(=O)Nc1ccccc12` (stereo not drawn): the growth in assay [1] was 90.2%; in [2] it was 98.3%; in assay [3], 111%; in [5] it was 118%; in [8], 6.48% (active); in assay [6], 114%. Moreover, in assay [7], the growth was 113%.
On to `C#CCOc1ccc(/C=N/Nc2nc(-c3cc4cc(Br)ccc4oc3=O)cs2)cc1OC`, for which the growth in assay [1] is 29.8%; in assay [2], 77.8%; in assay [3] it was 51.7%; in assay [4], 43.4%; in assay [5], 45.5%; in [8], 34.3%. For the same compound, the growth was 49.5% in assay [6], 50.8% in assay [7] and 88.1% in assay [9].
Take `CCOC(=O)C1=C(N)N(c2ccccc2)C2=C(C(=O)CC(C)(C)C2)C1c1ccccc1Cl` (stereo not drawn): the growth was 76.3% in assay [1]; 82.2% in assay [2]; 94.1% in [3]; 60.2% in [4]; 68.9% in [5]; 75.6% in [6]. For the same compound, the growth in [7] is 79.4%; in [9] it was 65.3%.
